According to PubChem BioAssay AID1490 (National Center for Advancing Translational Sciences (NCATS), 2009):
Hit rate of the full screen: of about 310,000 compounds, about 11,000 (3.5%) were called active. Not shown: some 4% with an inconclusive outcome. The full list was thinned out, with actives kept by preference. A number with no mark means an inactive call. Calls come from the whole dose curve; as a rule, active = well fitted inhibition curve with a large enough effect; inconclusive = small, poorly fitted or top-dose-only effect, or another doubt; inactive = no such curve, though single readings can be large or run the other way.

Each molecule was assayed against 4'-phosphopantetheinyl transferase ffp (Bacillus subtilis) (UniProt Q9F4F7) (assay: qHTS Assay for Inhibitors of Bacillus subtilis Sfp phosphopantetheinyl transferase (PPTase)). Conditions: Biochemical Sfp PPTase activity.
In short: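 Compounds were incubated with enzyme (final 15 nM) for 15 min at room temperature before substrate addition started the reaction. Fluorescence at 525 nm excitation, 598 nm emission was recorded immediately and after 30 minutes.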
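Note: the enzyme is Sfp with the accession as filed and its product quenches rhodamine fluorescence.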
Potency is the fitted concentration of half-maximal effect.
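Throughout, for largest response in the series, negative = inhibition: 0% = enzyme reaction without inhibitor and -100% = no enzyme wells.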

| Compound | largest response in the series, negative = inhibition [%] | Potency |
| --- | --- | --- |
| CCN(C(=O)c1cc([N+](=O)[O-])ccc1NCc1cccnc1)c1ccccc1 | -0.174 | – |
| CN(C)/C=C1\C=C(c2ccccc2)OC1=O | – | 20 µM (active) |
| O=c1nc(N/N=C/c2ccco2)cn[nH]1 | – | 31.6 µM (active) |
| CCc1c(C)c2ccc(OC3CCCCC3=O)cc2oc1=O (configuration not stated) | -0.0226 | – |
| Cc1ccc(C(=O)NC(=S)NCCN2CCOCC2)cc1 | 0.183 | – |
| C=CCNC(=S)N/N=C/c1ccc(C)s1 | 10 | – |
| COc1ccc(N2CCC(N3CCN(C)C(CCO)C3)CC2)cc1 (configuration not stated) | -5.05 | – |
| COc1ccc(NS(=O)(=O)c2ccc(NC(=S)NC(=O)CC(C)C)cc2)cc1 | 3.37 | – |
| Cc1cccc(NC(=S)NC(=O)c2ccc(Br)o2)c1 | -10.9 | – |
| COc1ccc(CCn2c(=N)c(C(=O)NCc3ccco3)cc3c(=O)n4cccc(C)c4nc32)cc1 | -13.5 | – |
| Cc1c(C=O)c2ccccc2n1CCOc1ccccc1 | -1.13 | – |
| COc1cc(/C=N/NC(=O)c2cccnc2)ccc1OC(=O)c1cccc(Br)c1 | 9.75 | – |
| C=CCn1c(CCc2ccc(OC(C)C)cc2)n[nH]c1=S | 14.2 | – |
| CCCCCn1c(SCCC(C)C)nc2c1c(=O)[nH]c(=O)n2C | – | 28.2 µM (active) |
| O=[N+]([O-])c1ccc(N(CCO)Cc2ccccc2)c([N+](=O)[O-])c1 | 3.62 | – |
| CN(C)S(=O)(=O)c1ccc(C(=O)NCCN=C2NS(=O)(=O)c3ccccc32)cc1 | 2.12 | – |
| COc1ccc(OCc2n[nH]c(=S)n2N)cc1 | -87.4 | – |
| CNC(=O)c1c(NC(NC(=O)c2ccco2)C(=O)c2ccc(Cl)cc2)sc2c1CCCC2 (configuration not stated) | – | 25.1 µM (active) |
| CCO/C=C1\C(=O)N(c2ccc(OCC)cc2)C(=O)c2ccccc21 | 3.31 | – |
| CCc1[nH]nc(C(=O)N2CCCC(CO)(Cc3ccc(F)cc3F)C2)c1C (configuration not stated) | 4.7 | – |
| O=S(=O)(NC1CC2CCC1C2)c1ccc(Cl)cc1 (configuration not stated) | 6.14 | – |
| NCCCNCCCCN(CCCN)/[N+]([O-])=N/O | -7.71 | – |
| Cc1cc(C(=O)N/N=C/c2ccc(N3CCOCC3)cc2)c(C)o1 | 16 | – |
| Cc1ccc(-n2c(N)c(C(=O)N3CCOCC3)sc2=S)c(C)c1 | – | 28.2 µM (active) |

| Compound | largest response in the series, negative = inhibition [%] | Potency |
| --- | --- | --- |
| O=C(Nc1ccccc1Cl)Nc1cccc2cccnc12 | 2.31 | – |
| Cc1ccc2c(c1)C(c1ccccc1)N(C(=O)c1ccc(F)cc1)CC(=O)N2 (configuration not stated) | -5.97 | – |
| COc1cccc(-n2c(=S)sc3c(=O)n(-c4ccccc4C)c(SCC(=O)O)nc32)c1 | 4.84 | – |
| COc1ccc(-c2nc3c(c4c2C[C@H](c2ccccc2)OC4)CN(C(=O)C2CC2)CC3)c(C)c1 | 12.8 | – |
| Cc1ccc(OCCOc2cccc(/C=N/NC(N)=O)c2)cc1 | 9.7 | – |
| CN(C)c1ccc(-c2nnc(-c3cccnc3)o2)cc1 | 7.75 | – |
| O=C(CC1C(=O)NCCN1CC(c1ccccc1)c1ccccc1)NCC1CCOCC1 (configuration not stated) | -5.38 | – |
| CSc1ccccc1NC(=O)c1cc(C2CC2)on1 | – | 17.8 µM (active) |
| CN(Cc1ccccc1)S(=O)(=O)c1nnc(NC(=O)c2ccccc2F)s1 | 16.4 | – |
| CN(C(=O)CCN1C(=O)/C(=C/c2ccccc2F)SC1=S)C1CCS(=O)(=O)C1 (configuration not stated) | 1.57 | – |
| C=CCn1c(CNC(=O)c2ccco2)nnc1SCC(=O)c1ccc(OC)cc1 | 17.3 | – |
| CC(C)[C@H](NC(=O)N1CCn2c1nc1ccccc12)C(=O)NCCc1ccccc1 | 3.48 | – |
| COC(=O)CC1=NN(c2nc(C)cc(C)n2)C(=O)C1 | – | 50.1 µM (active) |
| C/C(=N\Nc1nc2ccccc2[nH]1)c1cccs1 | -4.19 | – |
| c1cnc(N2CCN(c3ccc4ccccc4n3)CC2)nc1 | -3.4 | – |
| COc1cc(/C=C2/C(=O)ON=C2C)ccc1OCc1cccc(F)c1 | -29.4 | – |
| O=C(NCCS(=O)(=O)N1CCN(c2ccccc2F)CC1)c1ccc(Br)o1 | 27.4 | – |
| O=[N+]([O-])c1c(NCCO)cc(Sc2nc3ccccc3s2)c2nonc12 | – | 6.31 µM (active) |
| COc1ccccc1C(=O)NC(=S)Nc1ccccc1N1CCCCC1 | 5.21 | – |
| O=C(c1ccc(Cl)c(S(=O)(=O)N2CCCCC2)c1)N1CCCCCC1 | 16.4 | – |
| CCCc1c(C(=O)N/N=C(\C)CCc2ccc(OC)cc2)nnn1-c1nonc1N | 10.3 | – |
| Cc1n[nH]c(=O)c2c1nnn2Cc1ccc(F)cc1 | 6.71 | – |
| COc1cccc(C(=O)NNS(=O)(=O)c2ccc(F)cc2)c1 | -4.08 | – |
